TIM10 inh – growth inhibitors of TIM10 yeast strain; inhibition, % at 10 µM; 330,000 tested, 1.4% active; S. cerevisiae TIM10 strain growth, BacTiter-Glo luminescence, 24 h;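 active means inhibition of 40% or more at the single tested concentration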;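 further: wild-type TIM10 isogenic control strain grown at permissive 25 °C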
tim23-1 inh – tim23-1 yeast growth inhibition; inhibition, % at 20 µM; 330,000 tested, 1.3% active; S. cerevisiae tim23-1 growth, BacTiter-Glo luminescence, 24 h; AID 463212;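 active means growth inhibition of the mutant yeast at or above 50%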;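 further: temperature-sensitive mutant grown at 25 °C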
tim10-1 inh – inhibits growth of tim10-1 mutant yeast | S. cerevisiae tim10-1 ts strain growth, BacTiter-Glo, 24 h | inhibition, % at 20 µM | 330,000 tested, 2.2% active | AID 463190;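 active means inhibition of at least 40%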;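 further: mutant grown at 25 °C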
NALP1 inh – blocks the NALP1 inflammasome reconstituted in yeast; S. cerevisiae NALP1/ASC/caspase-1 growth, X-gal OD620, 72 h; inhibition, % at 10 µM; 280,000 tested, 0.61% active; AID 2071; in the data active means inhibition mostly above about 24%, no sharp cut-off; inactive means mostly below about 32%
NALP3 yeast inh – inhibitors of NALP3 inflammasome in yeast | Yeast reconstituted NLRP3/ASC/caspase-1, beta-gal luminescence, 24 h | inhibition, % at 10 µM | 330,000 tested, 0.39% active | AID 2825;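 active means inhibition of 50% or more; inactive means inhibition below 50%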
Each line names hits and unclear results; the compound was inactive in the other large screens. Hits are enriched below; roughly 4.1% of the tested compounds scored in any of these assays.

NC(N)=Nc1ccc(N=C(N)N)cc1	NALP1 inh 40 (no result: TIM10 inh, tim23-1 inh, tim10-1 inh, NALP3 yeast inh)
COC(=O)c1ccc(NC(=O)Cc2ccc(C)cc2)cc1	NALP1 inh 35
CCCCS(=O)(=O)N1CCCC(C(=O)Nc2ccc3c(c2)CCC3)C1 (stereo not given)	NALP1 inh 27
COCCNc1nc(-c2ccc(OC)cc2)c(-c2ccc(OC)cc2)s1	NALP1 inh 35
Cc1ccc(F)cc1S(=O)(=O)NCc1ccc(N2CCN(C)CC2)cc1	NALP1 inh 31.3
CCCNC(=O)c1noc2c1CCc1ccccc1-2	none
CCOC(=O)C1CCN(C(=O)c2ccc(OC)cc2OC)CC1	none
Cc1nnc(SCC(=O)O)o1	NALP1 inh 26
CC(C)c1ccc(S(=O)(=O)Nc2ccc(-n3cnnn3)cc2)cc1	none (no result: NALP1 inh)
CCOc1ccc(C(=O)Nn2cnnc2)cc1	NALP1 inh 33
CC(C)(C)C(=O)Nc1cc2c3c(c1)CCC(=O)N3CCC2	none
C#Cc1ccc([C@H]2C=C(C(=O)O)O[C@@H](OCCCCO)C2)cc1	none (no result: NALP1 inh)
Cc1c(C(=S)Nc2ccccc2)cnn1-c1ccccc1	none
Cc1ccc(C)c(NC(=S)NNC(=O)c2csc(C)c2C)c1	none
CC(NC(=O)c1ccco1)C1CCCO1 (stereo not given)	NALP1 inh 44
O=C(Nc1nccs1)c1ccc(-c2ccc([N+](=O)[O-])cc2)o1	NALP1 inh 32.1 (no result: TIM10 inh, tim23-1 inh, tim10-1 inh, NALP3 yeast inh)
CN(CC(=O)NCc1ccccc1)S(=O)(=O)c1cnc[nH]1	NALP1 inh 44.9
COc1cc(NC(=S)N2CCN(S(=O)(=O)c3ccc(C)cc3)CC2)cc(OC)c1	none
Nc1nc(SCC(=O)Nc2ccc([N+](=O)[O-])cc2)[nH]c(=O)c1NC(=O)c1ccc(Br)cc1	NALP1 inh 27
O=C(NCCN1CCOCC1)c1ccc(Cl)c([N+](=O)[O-])c1	none
C=CCN(CC=C)C(=S)NC(=O)c1ccc(-c2ccccc2)cc1	NALP1 inh 38.9
C=C(C)C1CC=C(CN2CC(C)OC(C)C2)CC1 (stereo not given)	NALP1 inh 41
CC(C)(C)OC(=O)NCC1CCC(C(=O)NC[C@H](CC(=O)O)c2ccc(Cl)cc2)CC1 (stereo not given in full)	none
Cc1cc(Nc2ccc(Cl)cc2)nc(NCc2ccccc2)n1	NALP1 inh 76
C(=C\c1nc(N2CCCC2)c2ccccc2n1)/c1ccccc1	NALP1 inh 64
CCn1nc(C)cc1-c1nnc(SCC(=O)Nc2ccccc2)n1CCCOC	none (no result: NALP1 inh)
CN1CCN(c2nc(-c3cccc([N+](=O)[O-])c3)nc3ccccc23)CC1	NALP1 inh 39
CCOc1ccc(-c2cc(NC(=O)Cn3ncc4c3-c3ccccc3OC4)on2)cc1OCC	NALP1 inh 44
Cc1c(O)ccc2c(CC(=O)N[C@@H](Cc3c[nH]c4ccccc34)C(=O)O)cc(=O)oc12	none
Cc1noc(C)c1S(=O)(=O)N(CC(=O)NC1CCC(C)CC1)c1ccc(C(C)C)cc1 (stereo not given)	none
COc1ccc(C(CCNCc2ccc(F)cc2)c2ccc(F)cc2)cc1 (stereo not given)	NALP1 inh 68
O=C(CNCc1ccc(Cl)cc1)Nc1ccc(C(=O)N2CCCCCC2)cc1	none
Cc1ccc(SCC(=O)OCC(=O)NCCC2=CCCCC2)cc1	none (no result: NALP1 inh)
CN(C)c1ccc(N2C(=O)CC(Sc3ccccc3C(=O)O)C2=O)cc1 (stereo not given)	NALP1 inh 52
Cc1ccc(/C=C/c2ccc(=O)n(Cc3ccccc3Cl)n2)cc1	NALP1 inh 37
COc1ccc(C/C(=N\O)c2ccc(OC)cc2)cc1	none
O=C(O)C1CCN(S(=O)(=O)c2ccc(Cl)s2)CC1	none (no result: NALP1 inh)
O=C(NCCN1CCOCC1)c1noc2c1CCc1ccccc1-2	NALP1 inh 23
CCC(OC(=O)C1=Cc2ccccc2OC1)C(=O)NCc1ccco1 (stereo not given)	NALP1 inh 33
O=C(COc1ccc([N+](=O)[O-])cc1Cl)NCCc1ccccc1	NALP1 inh 73
C=CCn1cc(CN2CCC(C(=O)Nc3cccc(-c4cccc(Cl)c4)c3)CC2)c(C)n1	none
CC(=O)Nc1ccc(NC(=O)CCN2C(=O)c3ccccc3C2=O)cc1	NALP1 inh 44.0
O=C(CC1COc2ccccc2O1)NC1CCCCC1 (stereo not given)	none
Cc1cccc(NC(=S)NNC(=O)c2ccc3c(c2)OCO3)c1	none
CCOc1ccc(N2CC(C(=O)NCCc3ccc(F)cc3)CC2=O)cc1 (stereo not given)	none
C[C@H](N=C1NS(=O)(=O)c2ccccc21)C(=O)OCc1cc([N+](=O)[O-])cc2c1OCOC2	none (no result: NALP1 inh)
COc1cccc2cc(C(=O)Nc3ccc(S(=O)(=O)NCC4CCCO4)cc3)c(=O)oc12 (stereo not given)	none (no result: NALP1 inh)
Cc1ccccc1N=C(NOCc1ccc(Cl)cc1Cl)c1nonc1N	NALP1 inh 40
Cc1ccc(-c2nc(=S)c3c(n2Cc2cccnc2)CC(C)(C)OC3)cc1	none
O=S(=O)(CC(CN1CCCC1)N1CCCC1)c1ccc2ccccc2c1 (stereo not given)	NALP1 inh 52
Cc1oc2c(c1C(=O)O)C(=O)c1ccccc1C2=O	none
CCC/C(C#Cc1ccsc1)=C1/c2ccccc2C(=O)N1c1ccccc1	none (no result: NALP1 inh)
CCOC(=O)N1CCc2c(sc(NC(=O)Cc3ccccc3)c2C(=O)c2ccc(OC)cc2)C1	none
CCOc1ccccc1-n1c(=S)sc2c(=O)n(-c3ccccc3)c(=S)[nH]c21	none
CC(=O)c1c(N2CCCC2)nc(=S)n(-c2ccccc2)c1C	NALP1 inh 37.5
O=C(Nc1nnc(-c2ccc(F)cc2)o1)c1ccc(S(=O)(=O)N2CCOCC2)cc1	none
Cc1cccc(N2C(=O)CC(Sc3ncn[nH]3)C2=O)c1 (stereo not given)	NALP1 inh 38
CCOC(=O)C1CCCCN1Cc1ccc(F)cc1 (stereo not given)	NALP1 inh 43
O=C(Nc1nccs1)c1ccc(-c2ccc(Cl)cc2)o1	none
O=C(CN(C(=O)C1COc2ccccc2O1)c1ccccc1)NCC1CCCO1 (stereo not given)	none
CCC(C)N(C(=O)COC(=O)Cc1n[nH]c(=O)c2ccccc12)C1CCS(=O)(=O)C1 (stereo not given)	NALP1 inh 26
O=c1c2ccccc2[nH]c2ccc(O)cc12	none
CCOC(=O)c1ccc(N2N=C(C)/C(=C/C=C/c3ccco3)C2=O)cc1	none
CC(=O)Oc1cccc(C(=O)Nc2ccc(NC(=O)c3cccs3)cc2)c1	none
CNC(=O)CN1C(=O)CSc2ncccc21	NALP1 inh 41
Cc1c(CBr)[n+](=O)c2c(n1[O-])C(Br)CCC2Br (stereo not given)	NALP1 inh 41.5
CCN1/C(=C/c2ccc3cc(C)ccc3[n+]2CC)Sc2cc(C)ccc21	NALP1 inh 35.1 (no result: TIM10 inh, tim23-1 inh, tim10-1 inh, NALP3 yeast inh)
CCOc1ccc(Nc2nc3ccccc3n3nnnc23)cc1	NALP1 inh 42
CCCc1cc(C(=O)NNC(=S)NCC)c2ccccc2n1	none

High-throughput results as filed in PubChem.
